# About 79,000 compounds went through this panel and 15% of them were active in at least one assay; those are over-represented in the sample as a whole. A number with no mark means an inactive call. Calls of active or inactive are those of the source. Cut-off read from the data, not from the text of the source: active = growth inhibition above about 70%; inactive = the rest.
# Assays:
# [1] = NCI Yeast Anticancer Drug Screen. Data for the rad52 strain (AID 147);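 note: 0% = growth of vehicle-treated control cultures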; settings: S. cerevisiae rad52 mutant growth inhibition, hits give high values
# Outline: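 Genetically altered yeast (DNA damage repair defect) treated with compound; inhibition calculated relative to vehicle.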
# [2] = NCI Yeast Anticancer Drug Screen. Data for the wt1 strain (AID 149);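 note: 0% = growth of vehicle-treated wt1 cultures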; settings: S. cerevisiae wt1 strain (SPY 50644) growth inhibition, hits give high values
# Outline: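 Measured: growth of wt1 yeast under compound versus vehicle treatment, reported as inhibition.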
# [3] = NCI Yeast Anticancer Drug Screen. Data for the rad50EPP+ strain (AID 151);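 note: 0% = growth of vehicle-treated control cultures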; settings: S. cerevisiae rad50 mutant strain, hits give high values
# Outline: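 Strain rad50EPP+; compound exposure; % growth inhibition vs vehicle.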
# [4] = NCI Yeast Anticancer Drug Screen. Data for the rad50 strain (AID 155);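 note: 0% = growth of vehicle-only cultures of the same strain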; settings: S. cerevisiae rad50 strain growth inhibition, hits give high values
# Outline: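 Growth of the mutant yeast was measured after compound exposure and referenced to vehicle-treated cultures.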
# [5] = NCI Yeast Anticancer Drug Screen. Data for the mec2-1 strain (AID 157); settings: S. cerevisiae mec2-1 strain, hits give high values
# Outline: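 Cells of the genetically defined mec2-1 yeast strain are incubated with test compound. Inhibition of growth is calculated against vehicle-treated controls.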
# [6] = NCI Yeast Anticancer Drug Screen. Data for the rad14 strain (AID 159);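 note: 0% = growth of vehicle-treated control cultures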; settings: S. cerevisiae rad14 strain growth inhibition, hits give high values
# Outline: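 Here, inhibition of yeast growth was measured after compound exposure, using a strain with a genetic defect in DNA damage repair and vehicle-treated cultures as the reference.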
# [7] = NCI Yeast Anticancer Drug Screen. Data for the sgs1 mgt1 strain (AID 161);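 note: 0% = growth of cultures given vehicle only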; settings: S. cerevisiae sgs1 mgt1 strain, hits give high values
# Outline: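 Mutant yeast exposed to compound; growth scored against vehicle-only wells.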
# [8] = NCI Yeast Anticancer Drug Screen. Data for the CLN2oe strain (AID 163);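 note: 0% = growth of vehicle-only control cultures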; settings: S. cerevisiae CLN2oe strain, hits give high values
# Outline: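 Strain altered in cell-cycle control, incubated with compound; growth compared to solvent-treated controls.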
# [9] = NCI Yeast Anticancer Drug Screen. Data for the cln2 rad14 strain (AID 165);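 note: 0% = growth equal to vehicle treated cultures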; settings: S. cerevisiae cln2 rad14 strain, hits give high values
# Outline: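 The screen exposed genetically defined yeast (cln2 rad14) to test compounds and scored growth inhibition relative to vehicle-treated controls.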
# [10] = NCI Yeast Anticancer Drug Screen. Data for the bub3 strain (AID 167); settings: S. cerevisiae bub3 mutant strain, hits give high values
# Outline: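 Whole-cell yeast assay. The mutant strain was incubated with compounds, and growth inhibition was determined by comparison with vehicle-treated cells.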
# [11] = NCI Yeast Anticancer Drug Screen. Data for the wt2 strain (AID 169);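 note: 0% = growth of vehicle-treated yeast cultures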; settings: S. cerevisiae wt2 strain growth inhibition, hits give high values
# Outline: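 Steps: yeast strain treated with compound; growth recorded; inhibition calculated relative to cultures given vehicle alone.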
# [12] = NCI Yeast Anticancer Drug Screen. Data for the mlh1 strain (AID 171);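 note: 0% = growth of vehicle-treated control cultures of the same strain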; settings: S. cerevisiae mlh1 strain growth inhibition, hits give high values
# Outline: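 Yeast screen: mutant strain plus compound, growth scored against vehicle control wells.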
# [13] = NCI Yeast Anticancer Drug Screen. Data for the sgs1 strain (AID 173);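 note: 0% = growth of vehicle-only control cultures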; settings: S. cerevisiae sgs1 mutant, hits give high values
# Outline: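 Inhibition of yeast growth served as the measure. The mutant strain was treated with each compound, and growth was normalised to cultures receiving vehicle alone.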
# [14] = NCI Yeast Anticancer Drug Screen. Data for the mlh1 rad18 strain (AID 175); settings: S. cerevisiae mlh1 rad18 strain growth inhibition, hits give high values
# Outline: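 Compound-treated yeast growth, normalised to vehicle controls. Strain bears defined DNA repair mutations.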
# [15] = NCI Yeast Anticancer Drug Screen. Data for the rad18 strain (AID 177); settings: S. cerevisiae rad18 mutant growth inhibition, hits give high values
# Outline: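 Inhibition values reflect reduced yeast growth compared with vehicle-treated controls, using a strain engineered with a DNA damage repair defect.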
# [16] = at 5.0 µM (retest, dose inferred, filed as 0.5)
# [17] = at 50.0 µM (retest, dose inferred, filed as 5.0)
compound,measurement,setting,value
C=C(C(=O)OC)N1C(=O)CC(C)C1=O (stereo not drawn),growth inhibition,[1]; at 1.2 µM,0%
same,growth inhibition,[1]; at 3.7 µM,10%
same,growth inhibition,[1]; at 11.0 µM,14%
same,growth inhibition,[1]; at 33.0 µM,24%
same,growth inhibition,[1]; at 100.0 µM,56%
same,growth inhibition,[2]; at 1.2 µM,7%
same,growth inhibition,[2]; at 3.7 µM,15%
same,growth inhibition,[2]; at 11.0 µM,12%
same,growth inhibition,[2]; at 33.0 µM,19%
same,growth inhibition,[2]; at 100.0 µM,67%
same,growth inhibition,[3]; at 1.2 µM,-1%
same,growth inhibition,[3]; at 3.7 µM,4%
same,growth inhibition,[3]; at 11.0 µM,6%
same,growth inhibition,[3]; at 33.0 µM,8%
same,growth inhibition,[3]; at 100.0 µM,-10%
same,growth inhibition,[4]; at 1.2 µM,8%
same,growth inhibition,[4]; at 3.7 µM,8%
same,growth inhibition,[4]; [16],14%
same,growth inhibition,[4]; at 11.0 µM,13%
same,growth inhibition,[4]; at 33.0 µM,14%
same,growth inhibition,[4]; [17],66%
same,growth inhibition,[4]; at 50.0 µM,75.5% (active)
same,growth inhibition,[4]; at 100.0 µM,67%
same,growth inhibition,[5]; at 1.2 µM,0%
same,growth inhibition,[5]; at 3.7 µM,12%
same,growth inhibition,[5]; [16],27%
same,growth inhibition,[5]; at 11.0 µM,23%
same,growth inhibition,[5]; at 33.0 µM,48%
same,growth inhibition,[5]; [17],85% (active)
same,growth inhibition,[5]; at 50.0 µM,80.2% (active)
same,growth inhibition,[5]; at 100.0 µM,81% (active)
same,growth inhibition,[6]; at 1.2 µM,-11%
same,growth inhibition,[6]; at 3.7 µM,-2%
same,growth inhibition,[6]; at 11.0 µM,8%
same,growth inhibition,[6]; at 33.0 µM,11%
same,growth inhibition,[6]; at 100.0 µM,68%
same,growth inhibition,[7]; [16],32%
same,growth inhibition,[7]; [17],81% (active)
same,growth inhibition,[7]; at 50.0 µM,77.3% (active)
same,growth inhibition,[8]; at 1.2 µM,-3%
same,growth inhibition,[8]; at 3.7 µM,11%
same,growth inhibition,[8]; at 11.0 µM,10%
same,growth inhibition,[8]; at 33.0 µM,14%
same,growth inhibition,[8]; at 100.0 µM,38%
same,growth inhibition,[9]; [16],6%
same,growth inhibition,[9]; [17],30%
same,growth inhibition,[9]; at 50.0 µM,47.4%
same,growth inhibition,[10]; at 1.2 µM,10%
same,growth inhibition,[10]; at 3.7 µM,1%
same,growth inhibition,[10]; [16],21%
same,growth inhibition,[10]; at 11.0 µM,9%
same,growth inhibition,[10]; at 33.0 µM,25%
same,growth inhibition,[10]; [17],88% (active)
same,growth inhibition,[10]; at 50.0 µM,85.5% (active)
same,growth inhibition,[10]; at 100.0 µM,80% (active)
same,growth inhibition,[11]; at 1.2 µM,-41%
same,growth inhibition,[11]; at 3.7 µM,-26%
same,growth inhibition,[11]; at 11.0 µM,-17%
same,growth inhibition,[11]; at 33.0 µM,50%
same,growth inhibition,[11]; at 100.0 µM,87% (active)
same,growth inhibition,[12]; at 1.2 µM,2%
same,growth inhibition,[12]; at 3.7 µM,4%
same,growth inhibition,[12]; at 11.0 µM,6%
same,growth inhibition,[12]; at 33.0 µM,42%
same,growth inhibition,[12]; at 100.0 µM,80% (active)
same,growth inhibition,[13]; at 1.2 µM,0%
same,growth inhibition,[13]; at 3.7 µM,12%
same,growth inhibition,[13]; at 11.0 µM,21%
same,growth inhibition,[13]; at 33.0 µM,40%
same,growth inhibition,[13]; at 100.0 µM,67%
same,growth inhibition,[14]; [16],57%
same,growth inhibition,[14]; [17],96% (active)
same,growth inhibition,[14]; at 50.0 µM,67.5%
same,growth inhibition,[15]; at 1.2 µM,-5%
same,growth inhibition,[15]; at 3.7 µM,7%
same,growth inhibition,[15]; at 11.0 µM,17%
same,growth inhibition,[15]; at 33.0 µM,32%
same,growth inhibition,[15]; at 100.0 µM,75% (active)
